NFkB transloc pot – enhancers of NFkB p65 translocation in HUVEC – imaging, IL-1B stimulus, high-content imaging, primary screen; HUVEC IL-1B NFkB p65 nuclear translocation imaging; activation, % at 2 µM; hit rate 0.3% among 94,000; AID 819, 2007;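 active = activation above 40%, about the mean plus 3 SD, also judged a hit on visual image review; inconclusive = activation above 40% but not a hit on visual review; inactive = activation not above 40% and no visual hit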;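 note: percent activation is computed from the nuclear over cytoplasmic p65 intensity ratio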
E-sel TNF inh – E-selectin induction blockers in HUVEC – imaging, immunofluorescence, high content, primary screen; HUVEC TNFa-induced E-selectin immunofluorescence; inhibition, % at 2 µM; hit rate 0.71% among 120,000;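 active = inhibition above the batch mean plus 3 SD, and confirmed as a hit on visual image review, cut at about 43% in these data; inconclusive = passes the inhibition cutoff but fails visual image review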;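 note: 0% = TNF-stimulated DMSO wells and 100% = unstimulated control wells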
HUVEC tox IL1B – cytotoxicity in IL-1B stimulated HUVEC, primary screen, cytotoxicity control for IL-1B NFkB translocation project, imaging, Hoechst nuclear count, IL-1B stimulus | AID 845, 2007 | HUVEC cell count loss | hit rate 0.41% among 94,000 | cell count reduction, % at 2 µM;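 active = cell count reduction more than 3 SD above the screen-wide mean, cut at about 70% in these data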;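 note: normalized per plate to untreated control cells as the no-loss baseline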
VCAM1 TNFa inh – inhibitors of TNFa-induced VCAM1 expression, primary screen, imaging, HUVEC, TNFa stimulus, immunofluorescence | HUVEC TNFa-induced VCAM-1 immunofluorescence, high-content imaging | inhibition, % at 2 µM | hit rate 0.48% among 95,000;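 active = inhibition above the batch mean plus 3 SD, with images confirmed as a hit by eye, cut at about 37% in these data; inconclusive = inhibition above that limit but hit not confirmed in images; inactive = inhibition not above that limit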;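 note: 0% = TNF-stimulated DMSO wells and 100% = unstimulated control wells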
NFkB transloc inh – inhibitors of IL-1B driven NFkB p65 nuclear import, primary screen, imaging, HUVEC, IL-1B stimulus, high-content imaging | HUVEC IL-1B NFkB p65 nuclear translocation imaging | inhibition, % at 2 µM | hit rate 0.43% among 94,000;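 active = inhibition above about 30% together with a positive call from visual inspection of the well image, limit read from the data; inconclusive = inhibition above a set limit but visual check negative; inactive = inhibition not above a set limit, visual check negative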;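 note: nuclear over cytoplasmic p65 intensity ratio measured by imaging; 0% = IL-1B stimulated DMSO wells and 100% = unstimulated DMSO wells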
TNFa cytotox – cytotoxicity in TNFa-stimulated HUVEC, primary screen, cytotoxicity control for VCAM1 expression modulator project, imaging, Hoechst nuclei count. hit rate 0.17% among 93,000. cell count reduction, % at 2 µM. HUVEC TNFalpha-stimulated, Hoechst cell count;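 active = cell count reduction exceeding the screen mean by over 5 SD, scaled to untreated wells per plate, cut at about 78% in these data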;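 note: cells counted after 24 h of TNF alpha exposure following the 1 h pretreatment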
An asterisk follows results filed as active; ? = inconclusive; . = no result given. A selection: hits, their analogues and other compounds. The true share with any hit is near 1.8%.

SMILES	NFkB transloc pot	E-sel TNF inh	HUVEC tox IL1B	VCAM1 TNFa inh	NFkB transloc inh	TNFa cytotox
CCOc1cc(S(=O)(=O)NCCc2cccc(C)c2)c(OCC)cc1-n1cnnn1	-35.3	.	17.1	10.6	35.3*	14.1
O=Cc1cc2ccccc2nc1SCCCF	.	3.0	.	.	.	.
CN(C)c1ccnc(NCc2ccccc2)c1C#N	14.1	-29.6	-24.1	-19.5	-14.1	-1.1
Cc1ccc(S(=O)(=O)N(C)CCCC(=O)Nc2cc(C)ccc2C)cc1	.	97.4*	.	.	.	.
N=c1nc(N)nc2n1NC(c1ccc(F)cc1)=CS2	-14.3	15.4	4.1	55.1*	14.4	-1.9
CCC(C)[C@H](Nc1nc(-c2ccccc2)nc2c1oc1ccccc12)C(=O)O (some centres undefined)	-6.6	-29.5	-5.3	-1.0	6.6	1.5
CCn1nc(C(=O)Nc2ccc(S(=O)(=O)Nc3nccs3)cc2)c2ccccc2c1=O	-2.0	60.9*	-1.3	-25.0	2.0	11.4
O=C(O)Cc1csc(NC(=O)c2ccco2)n1	-12.3	11.1	-16.9	-11.1	12.3	-19.0
O=C(Nc1nc(-c2ccc(Cl)cc2)cs1)c1cccnc1	-6.2	1.1	3.5	-3.1	6.2	-4.8
O=C(CSc1ncn(-c2ccccc2)n1)Nc1ccc2c(c1)OCO2	.	20.2	.	.	.	.
Cc1ccc(NC2OC(CO)C(O)C2O)cc1[N+](=O)[O-] (centres undefined)	.	0.0	.	.	.	.
COc1ccc(Cn2c(CCC(=O)O)nc3cccnc32)cc1	1.0	.	25.1	93.0*	-1.0	70.6
COc1cc(C)c(Br)cc1S(=O)(=O)N1CCCC1	26.1	6.0	-8.9	13.3	-26.1	-1.6
CCCOc1ccc(/C=C/C(=O)Nc2ccc([N+](=O)[O-])cc2C)cc1	-5.1	-53.8	8.2	16.7	5.1	8.9
O=C(c1ccncc1)N1CCN(C(=O)c2ccco2)CC1	0.0	-44.0	-24.4	7.9	0.0	-24.0
CCN(CC(=O)NC1CCCCC1)S(=O)(=O)c1ccc(Cl)cc1	27.3	-4.7	-21.9	13.6	-27.3	13.4
COc1ccc2c(c1)c1ncn(CCN3CCNCC3)c(=O)c1n2C	-15.9	6.9	92.4*	24.8	15.9	-3.7
Cc1cc(C)c(C#N)c(SC(F)F)n1	-12.5	.	-0.4	5.3	12.5	1.1
O=S(=O)(NCc1cccnc1)c1ccc(Cl)s1	-58.6	4.5	89.9*	-0.9	58.6*	37.3
O=C(NCC1CCCO1)C(c1cccs1)N(Cc1cccs1)C(=O)Cn1nnc(-c2cccs2)n1 (centres undefined)	9.2	0.6	18.8	6.8	-9.2	-30.6
CC1(c2ccc(OC(F)F)cc2)NC(=O)N(/N=C/c2c(O)ccc3ccccc23)C1=O (centres undefined)	.	-18.8	.	.	.	.
COc1ccc(/C=N/OCC(=O)Nn2c(C)nc3ccccc3c2=O)cc1	.	-5.4	.	.	.	.
COc1cc(-c2nnc(COC(=O)c3c4c(nc5ccccc35)CCCC4)o2)cc(OC)c1OC	5.0	8.7	1.6	-1.3	-5.0	-23.7
Cc1oc2c(CN3CCOCC3)c(O)ccc2c(=O)c1-c1ccc(Br)cc1	18.5	4.0	3.7	28.6	-18.5	-40.4
CC(C)=C1SC(N2CCN(c3ccc(C)cc3)CC2)=NC1=O	20.8	63.4*	-3.7	12.1	-20.8	-15.1
SMILES	NFkB transloc pot	E-sel TNF inh	HUVEC tox IL1B	VCAM1 TNFa inh	NFkB transloc inh	TNFa cytotox
COc1ccc(C(CC(=O)Nc2cc([N+](=O)[O-])ccc2OC)c2ccccc2)cc1 (centres undefined)	.	5.2	.	.	.	.
COc1ccc(-c2c/c(=N\c3nc(-c4ccccc4)c(C)s3)c3ccccc3o2)cc1O	3.6	1.2	23.8	50.7*	-3.6	54.9
Cc1ccc(-c2cc(-c3nnc(SCC(=O)NCC(C)C)n3N)c3ccccc3n2)cc1	42.8*	-0.9	-2.1	-1.9	-42.8	-8.1
CC12C=CC3(O1)C(C(=O)N(c1cccnc1)C3C(=O)NC1CCCCC1)C2C(=O)Nc1ccccc1 (centres undefined)	-31.2	7.7	-31.3	7.9	31.2*	-23.6
Cc1noc(C)c1S(=O)(=O)N1CCC(C(=O)N2CCN(Cc3ccc4c(c3)OCO4)CC2)CC1	.	73.5*	.	.	.	.
O=C1CC(c2ccccc2)SC(N(c2ccccc2)c2ccccc2)=N1 (centres undefined)	.	62.1*	.	.	.	.
